Sampled rows, rich in hits. Any-hit rate of the full collection: about 31%.
CYP2C9 act = human CYP2C9 activators, primary screen, biochemical, luminescence. 96,000 compounds, 1.4% hits. recombinant CYP2C9, luciferin-H conversion; stronger effect = higher value; factor 1 = untreated enzyme, 0 = blocked. activation factor at 5 µM. Cytochrome P450 2C9 (Homo sapiens), P11712;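 active = activation factor of 2 or more for CYP2C9 at a 5 µM dose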;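 also: 0 = sulfaphenazole-blocked wells and 1 = vehicle-only wells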
CYP2C9 inh = blockers of cytochrome P450 2C9 activity – biochemical, luminescence, ADME assay, primary screen; AID 777, 2007; inhibition, % at 5 µM; P11712; 96,000 compounds, 20% hits; CYP2C9 Supersomes, luciferin-H conversion;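 active = blocking of liver enzyme CYP2C9 beyond about 50% at 5 µM, limit read from the data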
CYP2C19 inh = blockers of cytochrome P450 2C19 activity – biochemical, luminescence, ADME assay, primary screen | P33261 | CYP2C19 Supersomes, luciferin-H EGE luminescence, 30 min | AID 778, 2007 | 96,000 compounds, 21% hits | inhibition, % at 5 µM;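 active = CYP2C19 inhibition above a set limit at 5 µM in the primary screen, cut at about 50% in these data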;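 also: plate controls were negative control wells for no effect and 2.5 mM tranylcypromine positive control for full effect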
Target sequence (P33261 whole entry, looked up): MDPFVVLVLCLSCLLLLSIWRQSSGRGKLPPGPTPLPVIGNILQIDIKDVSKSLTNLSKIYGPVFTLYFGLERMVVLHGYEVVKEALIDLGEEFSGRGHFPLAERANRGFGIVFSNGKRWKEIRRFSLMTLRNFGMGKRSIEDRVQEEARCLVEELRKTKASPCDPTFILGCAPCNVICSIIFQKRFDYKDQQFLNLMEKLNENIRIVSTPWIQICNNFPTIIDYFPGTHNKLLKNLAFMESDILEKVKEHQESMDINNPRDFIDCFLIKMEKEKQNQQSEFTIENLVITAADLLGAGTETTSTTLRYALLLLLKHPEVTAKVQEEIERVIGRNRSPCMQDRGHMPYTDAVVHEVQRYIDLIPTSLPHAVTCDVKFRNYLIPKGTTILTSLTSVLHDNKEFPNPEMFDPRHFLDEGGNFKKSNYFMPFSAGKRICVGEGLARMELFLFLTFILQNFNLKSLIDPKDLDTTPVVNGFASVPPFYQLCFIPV
CYP2C19 activ = human CYP2C19 activators, primary screen, biochemical, luminescence; 96,000 tested, under 10 active; recombinant CYP2C19, luciferin-H EGE luminescence; stronger effect = higher value; 0 = fully inhibited enzyme, 1 = untreated enzyme; Cytochrome P450 2C19 (Homo sapiens), P33261; AID 1025, 2008; activation factor at 5 µM;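 active = activation factor of at least 2 at 5 µM in the primary screen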;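 also: 0 = wells with 2.5 mM tranylcypromine and 1 = vehicle-only wells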
* marks the source's active call; other numbers are inactive results.

SMILES	CYP2C9 act	CYP2C9 inh	CYP2C19 inh	CYP2C19 activ
CCOc1ccc(-n2cnnn2)cc1S(=O)(=O)NCCc1ccc(OC)c(OC)c1	0.9	7.3	10.3	0.9
Cc1ccc(S(=O)(=O)N2CCCC(C(=O)N(Cc3cccs3)C3CC3)C2)cc1 (configuration not stated)	1.5	-50.5	98.9*	0
CC(C)(C)OC(=O)N1CCOCCOCCN(C(=O)OC(C)(C)C)CCOCC1	0.6	39.4	47.8	0.5
CC(C)(C)C(=O)Cn1c(NCCCO)nc2ccccc21	1	0.2	1.3	1
CCOc1cc(S(=O)(=O)NCc2ccco2)c(OCC)cc1-n1cnnn1	0.3	68.6*	31.3	0.7
COc1ccc(NC(C)c2cc(Cl)ccc2O)cc1 (configuration not stated)	0.5	49.4	58.4*	0.4
COc1cccc(-c2cc(C(=O)Nn3cnnc3)c3ccccc3n2)c1	0	97.3*	77.3*	0.2
COc1ccc(CCNS(=O)(=O)c2cccc(C(=O)O)c2)cc1OC	0.9	9.8	6.2	0.9
COC(=O)c1ccc(NC(=O)CSc2nnc(C(C)NC(=O)c3ccccc3Cl)n2C)cc1 (configuration not stated)	0.9	7.8	-7.7	1.1
CCOc1ccc(S(=O)(=O)Nc2cccnc2)cc1	0.3	65.7*	94.2*	0.1
COc1ccccc1C(=O)Nc1sc2c(c1C(=O)NCc1ccco1)CCCC2	0.2	84.0*	18.1	0.8
CCC(=O)N1CCc2cc(S(=O)(=O)CCC(=O)NCCc3ccc(OC)c(OC)c3)ccc21	0.4	55.1*	27.6	0.7
Cc1cn(C2CC3OCC3O2)c(=O)[nH]c1=O (configuration not stated)	1	2.6	-0.9	1
CC(C)Cn1c(-c2ccc(C#N)cc2)nc2c1c(=O)[nH]c(=O)n2CC(C)C	1	-1.9	8.2	0.9
Cc1ccccc1Nc1nc(N)nc(CSc2nnnn2-c2ccccc2)n1	0.2	82.4*	87.6*	0.1
O=C(NCc1ccco1)c1cc(-c2ccc(Cl)cc2)on1	0.8	18.0	0.5	1
O=C(CCCOc1ccc(Cl)cc1)Nc1nncs1	0.3	68.3*	68.1*	0.3
CC(=O)CN1Cc2ccccc2/C1=N\C(=O)Nc1ccccc1	0.5	47.8	57.9*	0.4
CC1CCN(C(=O)CN(c2ccc(Cl)c(C(F)(F)F)c2)S(C)(=O)=O)CC1	2.3*	-133.2	75.3*	0.2
Cc1ccc(S(=O)(=O)c2c(N)n(CC3CCOC3)c3nc4ccccc4nc23)cc1 (configuration not stated)	0.2	81.7*	85.5*	0.1
Cc1ccc(S(=O)(=O)N2CCCN(S(=O)(=O)c3ccc(C(F)(F)F)cc3)CC2)cc1	2.5*	-148.7	33.1	0.7
NNC(=O)CN1C(c2ccc(Cl)cc2)=Nc2ccc(Br)cc2C1c1ccccc1 (configuration not stated)	0.4	58.1*	46.9	0.5
COC(=O)c1ccc(C(=O)OC)c(NS(C)(=O)=O)c1	1	-0.6	13.7	0.9
COc1ccc(C2c3c(-c4cc(Cl)c(C)cc4O)n[nH]c3C(=O)N2Cc2cccnc2)cc1OC (configuration not stated)	0.1	92.7*	85.7*	0.1
COc1ccc(S(=O)(=O)Nc2cc(C)c(O)c(S(=O)(=O)c3ccccc3)c2)cc1	0.2	79.3*	53.0*	0.5
SMILES	CYP2C9 act	CYP2C9 inh	CYP2C19 inh	CYP2C19 activ
Cc1cc(NC(=O)CSc2nc3cc(Cl)ccc3s2)no1	1	3.0	2.2	1
O=C(Nc1ccccc1)C1Cc2ccccc2CN1C(=O)c1ccco1 (configuration not stated)	0.9	9.4	28.8	0.7
CCC(Oc1ccccc1)C(=O)Nc1ccc(S(=O)(=O)NCC2CCCO2)cc1 (configuration not stated)	0.1	90.8*	38.0	0.6
O=C(Nc1cccc(F)c1)NC1CCCCC1	0.6	41.0	55.0*	0.4
Cc1ccc(NC(=O)/C(=C\c2cccc([N+](=O)[O-])c2)NC(=O)c2cccs2)cc1	0.9	14.9	6.4	0.9
CC1CCN(S(=O)(=O)c2cn(CC(=O)N3CCN(C)CC3)c(=O)c3ccccc23)CC1	0.7	31.3	14.9	0.9
c1ccc(Cn2c(SCc3nc4ccccc4s3)nnc2-c2ccco2)cc1	0.2	82.7*	88.0*	0.1
O=C(CCSc1nc(-c2ccco2)cc(C(F)(F)F)n1)N1CCN(c2ccccn2)CC1	0.1	86.4*	85.8*	0.1
COC(=O)C(Cc1c[nH]c2ccccc12)NC(=O)CNC(C)=O (configuration not stated)	1	-2.6	12.7	0.9
c1nc2nc3c(c(N4CCOCC4)n2n1)CCCC3	1	-2.8	0.6	1
CN1CCN(C(=O)c2ccc(Cl)c(S(=O)(=O)N3CCCCC3)c2)CC1	0.9	10.7	24.3	0.8
COc1ccc(Cn2c(=O)[nH]c3cc(C(=O)NCCCN4CCCC4)ccc3c2=O)cc1	0.9	8.4	5.4	0.9
Cc1cccc(N(CC(=O)NC2CCCC2)C(=O)c2c(C)noc2C)c1	0.7	28.4	9.2	0.9
CC1CN(C(=O)CSc2nc(-c3ccccc3)cs2)CC(C)O1 (configuration not stated)	0.9	8.0	93.2*	0.1
COc1cc(Cl)c(C)cc1NC(=O)CSC	0.9	14.6	52.2*	0.5
Cc1ccc(CC(=O)NCc2ccc3c(c2)OCO3)cc1	0.5	47.6	33.7	0.7
CCCCOC(=O)C(C#N)c1nc2ccccc2nc1N1CCOCC1 (configuration not stated)	0.7	35.0	52.4*	0.5
O=C(Cn1nnc(-c2ccc(N3CCOCC3)cc2)n1)OC1CCCCC1	0.9	10.4	16.2	0.8
COc1ccc(NC(=O)CSc2nc3c(c(-c4cccs4)c2C#N)CN(C)CC3)cc1OC	0.4	63.8*	49.7	0.5
COc1cccc(-c2nnc(SCc3nc4ccccc4s3)n2C)c1	0.7	28.7	81.3*	0.2
CCOc1cc(C2/C(=C(/O)c3ccc(OC(C)C)cc3)C(=O)C(=O)N2CCCOC)ccc1O (configuration not stated)	0.9	6.0	30.3	0.7
CCc1c(O)nc2sc3ccccc3n2c1=O	1	0.9	-7.2	1.1
COc1ccc(C)cc1NC(=O)Nc1ccccc1	0.8	15.6	29.1	0.7
CC(=O)CSc1nc2ccc(Nc3nc(N4CCOCC4)nc(N4CCOCC4)n3)cc2s1	0.5	54.8*	74.7*	0.3
Cc1ccccc1Cn1nc(C)c(NC(=O)c2noc3c2CCCC3)c1C	0.4	57.9*	23.4	0.8
CCOc1ccc(OCC)c(NC(=O)CCn2cccc2)c1	0.9	9.2	21.5	0.8
O=C(O)C1CCCN1C(=O)Oc1ccccc1 (configuration not stated)	1.1	-11.9	-6.8	1.1
CCC(=O)N1CCc2cc(S(=O)(=O)NC(C(=O)NCc3ccc(C)cc3)C(C)C)ccc21 (configuration not stated)	1	1.2	-7.9	1.1

From PubChem
